PubChem BioAssay AID1961 (Sanford-Burnham Center for Chemical Genomics, 2009)
The whole screen tested about 290,000 compounds, of which about 140 (0.048%) were called active.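 Rule for the calls: active = activation above 40% with more than 50 cells counted in the well; inconclusive = wells holding fewer than 50 cells, flagged as toxic or sparse; inactive = the rest.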 The sample as a whole holds a higher share of actives than the screen did.

Assays:
[1] = GPR55 agonists via beta-arrestin recruitment, primary screen, imaging, U2OS cells, beta-arrestin-GFP redistribution (AID 1961); settings: measured here: cytotoxicity, cells analyzed, at 10 µM;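 note: U2OS osteosarcoma cells stably expressing GPR55 and beta-arrestin-GFP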;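 for activation: plate controls were DMSO negative control for no effect and LPI positive control for full effect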
[2] = target: G-protein coupled receptor 55 (Homo sapiens) (UniProt Q9Y2T6); experiment: as above; settings: at 10 µM, stronger effect = higher value
Sequence of G-protein coupled receptor 55 (Homo sapiens) (Q9Y2T6 whole entry, looked up): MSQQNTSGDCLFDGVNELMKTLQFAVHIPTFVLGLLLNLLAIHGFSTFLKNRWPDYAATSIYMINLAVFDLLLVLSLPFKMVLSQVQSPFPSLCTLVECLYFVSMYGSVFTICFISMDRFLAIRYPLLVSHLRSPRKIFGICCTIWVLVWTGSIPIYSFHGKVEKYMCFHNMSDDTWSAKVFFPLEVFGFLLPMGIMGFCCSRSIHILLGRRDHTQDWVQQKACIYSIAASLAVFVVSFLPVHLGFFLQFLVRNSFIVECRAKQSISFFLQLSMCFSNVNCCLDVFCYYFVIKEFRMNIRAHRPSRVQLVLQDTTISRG

Structure (SMILES)	cell count [1]	activation [2]
CCc1nn(CC(=O)NCCc2ccc(Cl)cc2)c(=O)c2cccn12	343 cells	0% (inactive)
CC(=O)Nc1nc(SCC(=O)Nc2nnc(C)s2)[nH]c(=O)c1NC(=O)c1cccs1	243 cells	0.7% (inactive)
Nc1c(-c2ccccc2)c(CSc2nc3ccccc3[nH]2)nn1-c1ccc(C(=O)O)cc1	311 cells	-0.2% (inactive)
Cc1nnnn1/C(=C\c1ccccc1)C(=O)OCC(=O)N(C)C1CCS(=O)(=O)C1 (configuration not stated)	254 cells	-0.4% (inactive)
CCOc1ccccc1C(=O)Oc1ccc2ccc(=O)oc2c1	397 cells	0.9% (inactive)
c1ccc(-c2noc(CN3CCOCC3)n2)cc1	407 cells	0.2% (inactive)
Cc1ccc(C(=O)N2CCN(c3ccccn3)CC2)cc1Cl	384 cells	-0.2% (inactive)
Cc1cccc(CC(=O)N2CCOCC2)c1	411 cells	1.4% (inactive)
COCc1cc(C)nc(N)c1C#N	359 cells	0.1% (inactive)
C(=C\c1ccco1)/C1=NN(c2ccccc2)C(c2ccco2)C1 (configuration not stated)	324 cells	27.4% (inactive)
CCOc1ccc(OCCOCCN2CCOCC2)cc1	322 cells	-0.1% (inactive)
O=C(O)C1CCCN1C(=O)c1cncc(Br)c1 (configuration not stated)	262 cells	-0.2% (inactive)
COc1ccc2nc(C)cc(SCC(=O)N/N=C/c3ccco3)c2c1	330 cells	0.2% (inactive)
Cc1ccc(SC[C@H](CC(C)C)N2CCN(CCc3ccccc3)CCC2=O)cc1	305 cells	193% (active)
CC(=O)c1c(C)[nH]c(C(=O)NCCc2c[nH]c3ccccc23)c1C	348 cells	-0.1% (inactive)
Cc1c(Cl)c(=O)oc2cc(OCC(=O)NCc3cccs3)ccc12	357 cells	0% (inactive)
CCCc1nnc2n1N=C(c1ccc(-c3cc(Cl)ccc3Cl)o1)CS2	356 cells	142% (active)
O=C(COC(=O)/C=C/c1cccc(Cl)c1)NCCc1ccc(Cl)cc1Cl	315 cells	0% (inactive)
Cn1c(=O)c(=O)n(C)c2cc(S(=O)(=O)N3CCN(c4ccccc4F)CC3)ccc21	328 cells	-0.1% (inactive)
COc1ccc2cc(CCNC(=O)C3CCCC3)c(=O)[nH]c2c1	307 cells	-0.1% (inactive)
CCOC(=O)N1CCN(C(=O)c2ccc3c(c2)N(Cc2cccc(Cl)c2)C(=O)c2ccccc2S3=O)CC1 (configuration not stated)	331 cells	21.2% (inactive)
CCOC(=O)CSc1nc2c([nH]c3ccccc32)c(=O)n1C	345 cells	-0.1% (inactive)
Cc1ccc(/C=N/Nc2ccc3c(C(F)(F)F)cc(C(F)(F)F)nc3n2)cc1	447 cells	-0.2% (inactive)
CCOc1ccc2nc(SCC(=O)N3CCCCCC3)c(C#N)cc2c1	334 cells	-0.1% (inactive)
COc1ccc(NC(=O)Cn2c(CCC(=O)O)ccc2-c2ccccc2)cc1	413 cells	0.2% (inactive)
CCCCCCCCCCOC(=O)Cn1c(COc2ccccc2C)[n+](C)c2ccccc21	386 cells	17.1% (inactive)

Structure (SMILES)	cell count [1]	activation [2]
CCCCSc1nnc2n(CCc3ccccc3)c(=O)c3c4c(sc3n12)COC(C)(C)C4	332 cells	58% (active)
Cc1nc(Cl)sc1C(=O)Nc1cc(F)cc(F)c1	356 cells	-0.2% (inactive)
O=C(NCc1ccccc1F)C1CCCN(C(=O)NC2CCCCC2)C1 (configuration not stated)	299 cells	-0.1% (inactive)
CCOC(=O)c1c(CN2CCN(CCO)CC2)n(-c2ccccc2)c2cc(Br)c(O)cc12	355 cells	0.3% (inactive)
c1ccc(-c2cn3nc(-c4ccccc4)c(-c4ccccc4)nc3n2)cc1	374 cells	0.6% (inactive)
O=C(Cn1nc(-c2ccco2)ccc1=O)Nc1cc(C(F)(F)F)ccc1Cl	369 cells	-0.1% (inactive)
COc1ccc(OCc2n(CC(=O)OC3CC(C)CCC3C(C)C)c3ccccc3[n+]2C)cc1 (configuration not stated)	350 cells	25.5% (inactive)
CCS(=O)(=O)N1CCC(C(=O)N2CCc3ccccc3C2)CC1	361 cells	0% (inactive)
Cc1ccc(-c2ccc(CO)o2)cc1N	282 cells	-0.3% (inactive)
COc1cc(OC)cc(C(=O)N2CCN(c3ccccc3F)CC2)c1	328 cells	-0.2% (inactive)
O=C(O)c1cccc(CSc2ncn[nH]2)c1	346 cells	0.4% (inactive)
O=C(NCCN1CCN(C(=O)c2ccc(F)cc2)CC1)c1ccc(F)cc1	452 cells	0.2% (inactive)
Cc1ccc(NC(=S)Nc2ccc(S(=O)(=O)Nc3ncccn3)cc2)c(C)c1	327 cells	-0.2% (inactive)
O=C(N/N=C/c1ccccc1F)c1cccc(NC(=O)c2ccccc2Cl)c1	329 cells	-0.2% (inactive)
CC(C)OCCCNC(=O)Cc1ccc(F)cc1	376 cells	-0.2% (inactive)
CC1(C)CC(NC(=O)c2c(N)no[n+]2[O-])CC(C)(C)N1	241 cells	-0.3% (inactive)
COc1ccc(NC(=O)NC2CCCCCCC2)c(OC)c1	240 cells	-0.1% (inactive)
CCOc1ccc(S(=O)(=O)Nc2ccc(C(=O)N3CCCC3)cc2)cc1C(N)=O	319 cells	0% (inactive)
O=C(NCc1ccc(F)cc1)C(=O)NCC1OCCCN1S(=O)(=O)c1cccs1 (configuration not stated)	348 cells	-0.1% (inactive)
COc1ccccc1N1CCN(C2CCN(C(=O)COc3ccccc3)CC2)CC1	401 cells	-0.1% (inactive)
Nc1cc(-c2ccccc2)n2c(n1)nc1ccccc12	331 cells	0.3% (inactive)
CCC(=O)Nc1ccc(OC)cc1OC	375 cells	-0.2% (inactive)
CC1CCC(C(C)C)C(OC(=O)Cn2c(-c3ccc(F)cc3)[n+](C)c3ccccc32)C1 (configuration not stated)	272 cells	0.6% (inactive)
CCOc1ccc(/C=N/NC(=O)C(C)N(c2ccc(OC)cc2)S(C)(=O)=O)cc1OCC (configuration not stated)	265 cells	0.6% (inactive)
CCc1nnc2n1N=C(c1ccc(Cl)cc1Cl)CS2	325 cells	-0.1% (inactive)
